Reference: PubChem BioAssay (EPA / NIEHS)
Values joined by “and” are separate entries in the source; they are usually repeats but may differ in a detail not shown here. Identical values can stand only once. More than one record can exist for a structure, and the calls need not agree. Active and inactive are the calls of the source. Rule for the calls: active = hit-call score of the fitted dose curve at least 0.9, where 1 is the maximum; inactive = score below 0.9.

Legend:
[1] = read-out: Human Leukocyte Antigen - DR isotype (HLADR), HLA-DRA (gene 3122); experiment: BSK_CASM3C_HLADR: BioMAP Diversity Plus: CASM3C Assay for Human Leukocyte Antigen - DR isotype (HLADR) Biomarker Activity (AID 2283043); details: primary human coronary artery smooth muscle cells; actives raise or lower the signal;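 note: cell-surface HLA-DR protein level quantified by ELISA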
[2] = read-out: Macrophage colony-stimulating factor (MCSF), CSF1 (gene 1435); experiment: BSK_CASM3C_MCSF: BioMAP Diversity Plus: CASM3C Assay for Macrophage colony-stimulating factor (MCSF) Biomarker Activity (AID 2283044); details: primary human coronary artery smooth muscle cells; actives raise or lower the signal;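 note: M-CSF protein amount quantified by ELISA after 24 h exposure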
[3] = read-out: Low-density lipoprotein receptor (LDLR), LDLR (gene 3949); experiment: BSK_CASM3C_LDLR: BioMAP Diversity Plus: CASM3C Assay for Low-density lipoprotein receptor (LDLR) Biomarker Activity (AID 2283045); details: primary human coronary artery smooth muscle cells; actives raise or lower the signal;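 note: LDLR protein level on the cell surface quantified by ELISA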
[4] = read-out: Monocyte Chemoattractant Protein-1 (MCP1), CCL2 (gene 6347); experiment: BSK_CASM3C_MCP1: BioMAP Diversity Plus: CASM3C Assay for Monocyte Chemoattractant Protein-1 (MCP1) Biomarker Activity (AID 2283046); details: primary human coronary artery smooth muscle cells; actives raise or lower the signal;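 note: MCP-1 level quantified by ELISA 24 h after dosing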
[5] = BSK_CASM3C_Proliferation: Cell Proliferation Assessment in the BioMAP Diversity Plus: CASM3C Assay (AID 2283047); details: primary human coronary artery smooth muscle cells;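 note: sulforhodamine B total protein stain as relative cell number at 560 nm; sub-confluent cells exposed 48 h before staining; fitted both ways against DMSO so gain or loss of cell number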
[6] = read-out: Monokine induced gamma interferon (MIG), CXCL9 (gene 4283); experiment: BSK_CASM3C_MIG: BioMAP Diversity Plus: CASM3C Assay for Monokine induced gamma interferon (MIG) Biomarker Activity (AID 2283048); details: primary human coronary artery smooth muscle cells; actives raise or lower the signal;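 note: MIG protein level measured by ELISA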
[7] = read-out: serum amyloid A (SAA), SAA1 (gene 6288); experiment: BSK_CASM3C_SAA: BioMAP Diversity Plus: CASM3C Assay for serum amyloid A (SAA) Biomarker Activity (AID 2283049); details: primary human coronary artery smooth muscle cells; actives raise or lower the signal;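 note: SAA protein level quantified by ELISA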
[8] = BSK_CASM3C_SRB: Viability Assessment in the BioMAP Diversity Plus: CASM3C Assay (AID 2283050); details: primary human coronary artery smooth muscle cells;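 note: total protein by SRB staining as cytotoxicity measure in parallel cultures; cells exposed to compound for 24 h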
[9] = read-out: Thrombomodulin, THBD (gene 7056); experiment: BSK_CASM3C_Thrombomodulin: BioMAP Diversity Plus: CASM3C Assay for Thrombomodulin Biomarker Activity (AID 2283051); details: primary human coronary artery smooth muscle cells; actives raise or lower the signal;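 note: thrombomodulin protein level measured by ELISA 24 h after dosing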
[10] = read-out: Tissue Factor, F3 (gene 2152); experiment: BSK_CASM3C_TissueFactor: BioMAP Diversity Plus: CASM3C Assay for Tissue Factor Biomarker Activity (AID 2283052); details: primary human coronary artery smooth muscle cells; actives raise or lower the signal;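 note: cell surface tissue factor protein level read by ELISA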

Measured: AC50

c1ccc(C(O[C@@H]2CCCN(CCc3ccc4c(c3)OCO4)C2)c2ccccc2)cc1
active: [3] 17.3 µM | [5] 32.5 µM
inactive: all other assays above

OC(Cn1cncn1)(Cn1cncn1)c1ccc(F)cc1F
inactive: all assays above

C=CN1CCCC1=O
inactive: all assays above

CCN(CC)C(=S)SSC(=S)N(CC)CC
active: [1] 31.2 µM | [2] 24.4 µM | [3] 35.4 µM | [4] 31.6 µM | [5] 12.8 µM | [6] 33.3 µM | [7] 28.8 µM | [8] 31.4 µM | [9] 5.26 µM | [10] 20 µM

CCCCCOC(C)=O
inactive: all assays above

CCCCN1C(=O)[C@@H]([C@H](O)C2CCCCC2)NC(=O)C12CCN(Cc1ccc(Oc3ccc(C(=O)O)cc3)cc1)CC2
active: [3] 9.69 µM | [5] 18.3 µM
inactive: all other assays above

CNC(C)=O
inactive: all assays above

FC(F)C(F)(F)COCC1CO1 (centres undefined)
inactive: all assays above

CCOc1ccc2[nH]cc(C(=O)NCc3ccccc3)c(=O)c2n1
inactive: all assays above

CCCCCCCCCC
inactive: all assays above

O=S(=O)(O)CCC(F)(F)C(F)(F)C(F)(F)C(F)(F)C(F)(F)C(F)(F)F
inactive: all assays above

CCCOc1ccc(S(=O)(=O)N2CCN(CC)CC2)cc1-c1nc2c(CC)n(Cc3ccccn3)nc2c(=O)[nH]1
active: [1] 3.97 µM
inactive: all other assays above

Cn1c(=O)c2[nH]cnc2n(C)c1=O
inactive: all assays above

Cc1cccc(O)c1C
inactive: all assays above

C[Si](C)(C)C(F)(F)C(F)(F)C(F)(F)F
inactive: all assays above

Cn1cc[nH]c1=S
inactive: all assays above

Cc1ccc(S(=O)(=O)NC(=O)NN2CCCCCC2)cc1
inactive: all assays above

Nc1ccn([C@@H]2O[C@H](CO)[C@@H](O)[C@@H]2O)c(=O)n1
active: [5] 0.148 µM
inactive: all other assays above

O=C(O)c1cccc(C(=O)O)c1
active: [10] 0.357 µM
inactive: all other assays above

NNC(=O)c1ccncc1
inactive: all assays above

COS(C)(=O)=O
inactive: all assays above

COc1cc2c(c(OC)c1OC)-c1ccc(OC)c(=O)cc1[C@@H](NC(C)=O)CC2
active: [1] 0.43 µM | [5] 0.148 µM
inactive: all other assays above

CCOC(N)=O
inactive: all assays above

C[C@]12C=CC(=O)C=C1CC[C@H]1[C@@H]3C[C@@H](O)[C@](O)(C(=O)CO)[C@@]3(C)C[C@H](O)[C@@]12F
inactive: [3] | [5] | [6] | [8]
active: [1] 0.148 µM | [2] 0.417 µM | [4] 0.148 µM | [7] 0.354 µM | [9] 3.97 µM | [10] 0.149 µM

CCCCCCCC1CCC(=O)O1 (centres undefined)
inactive: all assays above

OC(O)(C(F)C(O)(O)C(F)(F)F)C(F)(F)F
active: [6] 33.3 µM and 28.2 µM | [7] 49.1 µM | [10] 19 µM and 13.4 µM
inactive: [1] | [2] | [3] | [4] | [5] | [7] | [8] | [9]

CCn1nc(C)c2c1C(=O)NCC(c1ccc(O)cc1)=N2
active: [2] 2.51 µM | [5] 10 µM
inactive: all other assays above

CCCCCCCCCCCCCCO
inactive: [1]
active: [2] 31.3 µM | [3] 32.3 µM | [4] 32.4 µM | [5] 38 µM | [6] 29.5 µM | [7] 31 µM | [8] 30.2 µM | [9] 31.5 µM | [10] 31.5 µM

CCCCC(CC)C(=O)OCCOCCOCCOC(=O)C(CC)CCCC (centres undefined)
active: [9] 20 µM
inactive: all other assays above

CC(C)CC(C)O (centres undefined)
inactive: all assays above

CCCC(CCC)C(=O)O
inactive: all assays above

O=S(=O)(O)c1ccc(N=Nc2c(O)ccc3cc(S(=O)(=O)O)ccc23)cc1
inactive: all assays above

CCCCCCCC/C=C\CCCCCCCC(=O)OC[C@@H](O)[C@H]1OC[C@H](O)[C@H]1O
inactive: all assays above

FC(F)(F)C(F)(F)C(F)(F)C(F)(F)C(F)(F)C(F)(F)I
inactive: all assays above

Cc1nccn1-c1ccc(Sc2cccc(C3(C(N)=O)CCOCC3)c2)cc1
active: [1] 15.7 µM | [5] 20 µM | [6] 16.4 µM
inactive: all other assays above

O=c1[nH]cnc2c1ncn2[C@H]1CC[C@@H](CO)O1
not listed: [2]
inactive: all other assays above

NCC(F)(F)C(F)(F)C(F)(F)C(F)(F)F
inactive: all assays above

C[C@@H](Oc1ccc(CNC(=O)c2cccnc2Oc2ccc3c(c2)OCO3)c(F)c1)C(=O)O
inactive: all assays above

CC1(C)C(=O)N(Cl)C(=O)N1Cl
inactive: all assays above

CC(C)C(=O)Nc1ccc([N+](=O)[O-])c(C(F)(F)F)c1
active: [3] 4.78 µM
inactive: all other assays above

OCC(CO)(CO)CO
inactive: all assays above

S=P(N1CC1)(N1CC1)N1CC1
active: [5] 20.9 µM
inactive: all other assays above

FC(F)(F)COC(OCC(F)(F)F)OCC(F)(F)F
inactive: all assays above

O=C(Cl)C(F)(F)C(F)(F)C(F)(F)C(=O)Cl
inactive: all assays above

c1ccc2c(c1)-c1cccc3c1c-2cc1ccccc13
inactive: all assays above

CCCc1ccccc1
inactive: all assays above

NC(N)=O
not listed: [2]
inactive: all other assays above

O=C1CN(N=Cc2ccc([N+](=O)[O-])o2)C(=O)N1
inactive: all assays above

O=C(O)c1ccc2c(c1)nc(C(=O)NC1CCN(C3CC3)CC1)n2Cc1cc(-c2ccc(Cl)s2)on1
inactive: all assays above

OC[C@H]1O[C@@](CO)(O[C@H]2O[C@H](CO)[C@@H](O)[C@H](O)[C@H]2O)[C@@H](O)[C@@H]1O
inactive: all assays above

O=S1(=O)CCCO1
inactive: all assays above

OC[C@H]1O[C@@H]2O[C@H]3[C@H](O)[C@@H](O)[C@@H](O[C@H]4[C@H](O)[C@@H](O)[C@@H](O[C@H]5[C@H](O)[C@@H](O)[C@@H](O[C@H]6[C@H](O)[C@@H](O)[C@@H](O[C@H]7[C@H](O)[C@@H](O)[C@@H](O[C@H]1[C@H](O)[C@H]2O)O[C@@H]7CO)O[C@@H]6CO)O[C@@H]5CO)O[C@@H]4CO)O[C@@H]3CO
inactive: all assays above

OCCNCCO
inactive: all assays above

c1ccc2cc3ccccc3cc2c1
inactive: all assays above

O=C(O)c1cccc(C[C@@H]2COc3ccc(OCc4nc5cc(F)ccc5s4)cc3[C@@H]2O)c1
active: [5] 12.9 µM
inactive: all other assays above
